# Measurements as given in paper PMC5913336, “True equilibrium measurement of transcription factor-DNA binding affinities using automated polarization microscopy”.
# Experiments:
# Settings in all cases: tags: N-GST (pGEX-6P-1, kept); dsDNA, one strand shown
# [1] = target: T1, Croc (Drosophila melanogaster, UniProt P32027 54-175); assay: FP; 20 mM Tris-acetate pH 7.0, 50 "nM" NaCl as printed (probably mM), 0.01% Tween 20, 0.1 mM DTT; conventional titration
# T1 sequence: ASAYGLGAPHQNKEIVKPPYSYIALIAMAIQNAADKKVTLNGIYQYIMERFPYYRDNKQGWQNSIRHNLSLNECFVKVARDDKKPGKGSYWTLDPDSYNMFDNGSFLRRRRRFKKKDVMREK
# [2] = target: T2, Cad (Drosophila melanogaster, UniProt P09085 273-344); assay: as above
# T2 sequence: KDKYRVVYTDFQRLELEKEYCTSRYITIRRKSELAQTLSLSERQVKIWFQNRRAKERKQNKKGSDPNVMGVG
# [3] = target: T3, Kni (Drosophila melanogaster, UniProt P10734 2-102); assay: FP; 33 mM phosphate pH 7.0, 90 mM NaCl, 0.01% Tween 20, 0.1 mM DTT, 0.5% agarose; room temperature
# T3 sequence: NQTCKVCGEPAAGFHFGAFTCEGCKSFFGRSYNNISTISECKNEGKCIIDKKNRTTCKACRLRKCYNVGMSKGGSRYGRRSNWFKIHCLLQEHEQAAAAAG
# [4] = target: T4, Ems (Drosophila melanogaster, UniProt P18488 373-462); assay: as above
# T4 sequence: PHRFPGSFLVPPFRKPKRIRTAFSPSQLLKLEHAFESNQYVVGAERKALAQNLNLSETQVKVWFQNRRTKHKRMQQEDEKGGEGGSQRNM
# [5] = target: T5, Hkb (Drosophila melanogaster, UniProt Q9VN10 181-296); assay: as above
# T5 sequence: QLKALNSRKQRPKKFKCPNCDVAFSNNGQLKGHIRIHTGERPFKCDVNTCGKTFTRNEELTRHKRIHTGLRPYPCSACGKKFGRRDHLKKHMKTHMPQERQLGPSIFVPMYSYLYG
# [6] = target: T6, EcR (Drosophila melanogaster, UniProt P34021 251-348); assay: as above
# T6 sequence: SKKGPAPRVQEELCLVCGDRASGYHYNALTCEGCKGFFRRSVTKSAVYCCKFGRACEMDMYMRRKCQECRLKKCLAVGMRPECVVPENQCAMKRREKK
sequence,measurement,setting,value
TTAGCTAAATATA,binding signal,[1],38.6 Kd / Kd of best base at the position
CACATTTTATA,binding signal,[2],2.5 Kd / Kd of best base at the position
CAATTTTTATA,binding signal,[2],2 Kd / Kd of best base at the position
CACTTTTGATA,binding signal,[2],50.5 Kd / Kd of best base at the position
CAAATCTAGAGCACT,binding signal,[3],2.46 Kd / Kd of best base at the position
CGCTTTTTATA,binding signal,[2],3.5 Kd / Kd of best base at the position
CACTTTTTATC,binding signal,[2],13.5 Kd / Kd of best base at the position
CACTTTTTAGA,binding signal,[2],16 Kd / Kd of best base at the position
CCCTTTTTATA,binding signal,[2],1 Kd / Kd of best base at the position
CACTCTTTATA,binding signal,[2],7.2 Kd / Kd of best base at the position
CACTTCTTATA,binding signal,[2],16.8 Kd / Kd of best base at the position
CACTTTGTATA,binding signal,[2],27.9 Kd / Kd of best base at the position
CAAAACTAGCGCACT,binding signal,[3],9.49 Kd / Kd of best base at the position
CATAACTAGAGCACT,binding signal,[3],1.93 Kd / Kd of best base at the position
CACTTTTTACA,binding signal,[2],1.6 Kd / Kd of best base at the position
TACTTTTTATA,binding signal,[2],1.3 Kd / Kd of best base at the position
CACGTTTTATA,binding signal,[2],5.5 Kd / Kd of best base at the position
AACTTTTTATA,binding signal,[2],2.9 Kd / Kd of best base at the position
CACTTTCTATA,binding signal,[2],37.9 Kd / Kd of best base at the position
CACTGTTTATA,binding signal,[2],3.1 Kd / Kd of best base at the position
CATTTTTTATA,binding signal,[2],6.67 Kd / Kd of best base at the position
CAAAACCAGAGCACT,binding signal,[3],2.45 Kd / Kd of best base at the position
CACTTGTTATA,binding signal,[2],16.7 Kd / Kd of best base at the position
CACTTTTTAAA,binding signal,[2],13.6 Kd / Kd of best base at the position
CTCTTTTTATA,binding signal,[2],4.6 Kd / Kd of best base at the position
CAAAACTAGATCACT,binding signal,[3],1.39 Kd / Kd of best base at the position
CACTTTTTCTA,binding signal,[2],287 Kd / Kd of best base at the position
CACTTTTTATT,binding signal,[2],5.4 Kd / Kd of best base at the position
CACTTTTTTTA,binding signal,[2],181 Kd / Kd of best base at the position
CAAAAGTAGAGCACT,binding signal,[3],1.65 Kd / Kd of best base at the position
CACCTTTTATA,binding signal,[2],1.7 Kd / Kd of best base at the position
GACTTTTTATA,binding signal,[2],1.8 Kd / Kd of best base at the position
CACTATTTATA,binding signal,[2],2.8 Kd / Kd of best base at the position
CACTTTTTATA,Kd,[2],~0.05 nM
CAAAACTAGAGCACC,binding signal,[3],2.3 Kd / Kd of best base at the position
CAAAACTAGAGCATT,binding signal,[3],2.42 Kd / Kd of best base at the position
TAAAACTAGAGCACT,binding signal,[3],1.43 Kd / Kd of best base at the position
CAAAACTGGAGCACT,binding signal,[3],1.5 Kd / Kd of best base at the position
CACTTATTATA,binding signal,[2],2.8 Kd / Kd of best base at the position
CACTTTTTATG,binding signal,[2],2.2 Kd / Kd of best base at the position
CACTTTTTGTA,binding signal,[2],29 Kd / Kd of best base at the position
CACGTCATTAGCTCA,binding signal,[4],1.28 Kd / Kd of best base at the position
CACGTAATTAGTTCA,binding signal,[4],3.85 Kd / Kd of best base at the position
CACGTAATGAGCTCA,binding signal,[4],6.94 Kd / Kd of best base at the position
CACGTAGTTAGCTCA,binding signal,[4],74.7 Kd / Kd of best base at the position
AAGGGGCGTGAA,binding signal,[5],2.74 Kd / Kd of best base at the position
AAGGGGCGTGGT,binding signal,[5],127 Kd / Kd of best base at the position
GAATGACCCGTAC,binding signal,[6],2.06 Kd / Kd of best base at the position
GAATGACGCCTAC,binding signal,[6],19.5 Kd / Kd of best base at the position
GACTGACCCCTAC,binding signal,[6],2.46 Kd / Kd of best base at the position
GAATGACCGCTAC,binding signal,[6],2.37 Kd / Kd of best base at the position
GAATGACTCCTAC,binding signal,[6],7.37 Kd / Kd of best base at the position
CAATGACCCCTAC,binding signal,[6],1.8 Kd / Kd of best base at the position
GAATGACCCCCAC,binding signal,[6],1.69 Kd / Kd of best base at the position
GAATGACCCCTTC,binding signal,[6],1.34 Kd / Kd of best base at the position
GCATGACCCCTAC,binding signal,[6],2.1 Kd / Kd of best base at the position
GAATGACCCCTCC,binding signal,[6],1.29 Kd / Kd of best base at the position
GATTGACCCCTAC,binding signal,[6],1.87 Kd / Kd of best base at the position
GAATGACCCCAAC,binding signal,[6],1.46 Kd / Kd of best base at the position
GAATGACCCCTAT,binding signal,[6],1.25 Kd / Kd of best base at the position
